Values joined by “and” are separate entries in the source; they are usually repeats but may differ in a detail not shown here. Identical values can stand only once. Inconclusive results are not listed. Active and inactive are the calls of the source. Unless noted, calls follow the shape of the dose curve; as a rule, active = well fitted curve in either direction with a large enough effect (not every such curve was filed as active); inconclusive = small, poorly fitted or top-dose-only effect, or another doubt; inactive = flat fitted curve, though single readings scatter.
Columns and labels:
[1] = AP1 Signaling Pathway (AID 357); conditions: ME-180 AP-1-bla reporter, EGF-induced, beta-lactamase ratio, 5 h; at 17.2 µM (top of the series) unless noted;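 also: ME-180 reporter cells stimulated with EGF at its EC50 level; % is scaled to controls: 0 for no effect and ±100 for the full control effect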
In short: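 In this screen, ME-180 cells in Opti-MEM with 0.5% dialyzed FBS received EC50 EGF and compound titrations for 5 h. AP-1 reporter beta-lactamase was detected via CCF4 ratio, giving AC50 for positive and negative modulators.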

[2] = target: Cytochrome P450 1A2 (Homo sapiens) (UniProt P05177); assay: p450-cyp1a2 (AID 410; calls by dose curve; also: potency is read from the fitted curve at half-maximal effect;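 as to activity change, negative = inhibition: -100% = full effect of reference inhibitor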)
In short: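 O-Demethylation of luciferin 6' methyl ether by human CYP1A2 is monitored as luciferase luminescence. Substrate sits at Km (100uM); enzyme is 20nM. Values are scaled to 57 uM furafylline as maximal inhibition.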

[3] = NFAT Signaling Pathway (AID 444); conditions: Jurkat NFAT-bla M1, carbachol, beta-lactamase ratio, 5 h; at 17.2 µM (top of the series) unless noted;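 also: carbachol stimulus at about its EC50 of 1 µM final; % is scaled to controls: 0 for no effect and ±100 for the full control effect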
In short: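 Jurkat cells carrying an NFAT-driven β-lactamase reporter and co-transfected muscarinic M1 receptor were treated with compound plus carbachol (1 uM final, an EC50 level) for 5 h at 37 °C. CCF4 loading followed for 1 h at RT; 460/530 nm ratio gave %activity.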

[4] = Stat Signaling Pathway (AID 446); conditions: ME-180 (cervical carcinoma) SIE beta-lactamase reporter, IL-6 stimulated, 5 h; at 17.2 µM (top of the series) unless noted;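 also: ME-180 cervical cancer cells given 40 pM IL-6 alongside compound; SIE-controlled beta-lactamase reporter measured as 460/530 nm FRET emission ratio; % is scaled to controls: 0 for no effect and ±100 for the full control effect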
In short: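 Compound effects on IL-6-induced STAT reporter activity were measured in ME-180 cells. After overnight culture, cells were co-treated with 40 pM IL-6 for 5 hrs before beta-lactamase substrate loading at room temperature.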

[5] = target: Glucocorticoid receptor (Homo sapiens) (UniProt P04150); assay: GR-GFP Redistribution (AID 450;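 active = compounds whose dose series gives a full or clear partial fitted curve of increased nuclear translocation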; also: potency is read from the fitted curve at half-maximal effect); conditions: U2OS GR-GFP nuclear translocation, laser cytometry, 2 h
[6] = target: Glucocorticoid receptor (Homo sapiens) (UniProt P04150); assay: GR-EFC Redistribution (AID 451; calls by dose curve; also: potency is read from the fitted curve at half-maximal effect); conditions: CHO-K1 GR-EFC translocation, beta-gal luminescence, 2 h
In short: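 CHO-K1 cells stably expressing nuclear-localized β-gal enzyme acceptor and GR fused C-terminally to the enzyme donor fragment; ligand-driven nuclear translocation restores β-gal by complementation. Compounds titrated up to 46 uM final, 2 h at 37 °C; luminescence read.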

[7] = target: Mitogen-activated protein kinase 10 (Mus musculus) (UniProt Q61831); assay: JNK3 AlphaScreen Assay (AID 530);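 also: kinase came from lysate of stimulated human HepG2 cells; signal reports phosphorylation of biotinylated GST-cJun 1-79 at Ser73 with 10 µM ATP; % is scaled to controls: 0 for no effect and ±100 for the full control effect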
In short: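 Phosphorylation of biotinylated GST-cJun(1-79) at Ser73 is measured by AlphaScreen proximity luminescence. Enzyme is JNK3 in HepG2 lysates activated with interleukin-1beta and tumor necrosis factor alpha; ATP is 10 uM final.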

[8] = Cell Viability - BJ (AID 421; calls by dose curve;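 also: potency is read from the fitted curve at half-maximal effect; cells exposed to compound for 40 hours at 37 °C before readout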); conditions: BJ fibroblast viability, qHTS
In short: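 Luminescent ATP signal (CellTiter-Glo, 20 min at room temperature) served as the read-out of viable BJ cells after 40 hours of compound treatment. Responses were scaled between DMSO and 100 uM tamoxifen, and AC50 values were obtained by Hill modeling.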

[9] = Cell Viability - Jurkat (AID 426;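 active = dose-dependent loss of cell ATP signal giving a full or clear fitted curve, ranked by lower potency value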;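 also: potency is read from the fitted curve at half-maximal effect; cells exposed to compound for 40 hours at 37 °C before ATP read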); conditions: qHTS
In short: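 Cells of the human T-cell leukemia line Jurkat (E6-1) are seeded at 5000 per well, treated with compound across a concentration range for 40 hours at 37 °C, then lysed with CellTiter-Glo; luminescence reports ATP.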

[10] = Cell Viability - Hek293 (AID 427;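 active = compounds whose dose-response curve shows a full or clear partial loss of cell viability, called from curve shape rather than a numeric limit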;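 also: potency is read from the fitted curve at half-maximal effect; cells exposed to compound for 40 hours at 37 °C before reading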); conditions: qHTS
In short: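 Luminescent ATP read-out (CellTiter-Glo, 20 min RT) after 40 hr compound exposure at 37 °C in complete medium. Signal normalized to DMSO (basal) and 100 uM tamoxifen (100% inhibition); concentration-response fitted with the standard Hill equation to give AC50.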

[11] = Cell Viability - HepG2 (AID 433; calls by dose curve;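 also: potency is read from the fitted curve at half-maximal effect; potency for ATP loss meaning cytotoxicity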); conditions: qHTS
In short: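 Cytotoxicity read as ATP loss (CellTiter-Glo luminescence) after 40 hr compound exposure of HepG2, 1500 cells/well, 37 °C. AC50 by Hill equation; 0% set by DMSO, 100% inhibition by 100 uM tamoxifen.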

[12] = Cell Viability - MRC5 (AID 434; calls by dose curve;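 also: potency is read from the fitted curve at half-maximal effect; potency reflects cytotoxicity seen as loss of intracellular ATP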); conditions: MRC5 lung fibroblast viability, qHTS
In short: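 Decrease in intracellular ATP, quantified by luciferase light output, reflects compound toxicity toward MRC5 cells exposed for 40 hr in complete culture medium. Concentration-response curves, scaled between DMSO and 100 uM tamoxifen, gave AC50 values.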

[13] = Cell Viability - SK-N-SH (AID 435; calls by dose curve; also: potency is read from the fitted curve at half-maximal effect); conditions: SK-N-SH neuroblastoma cell viability qHTS
In short: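 qHTS cytotoxicity: CellTiter-Glo ATP luminescence after 40 h compound exposure of human neuroblastoma SK-N-SH cells at 37 °C. AC50 derived by Hill-equation fitting, with DMSO as basal and 100 uM tamoxifen as full inhibition.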

[14] = Cell Viability - N2a (AID 540; active = well fitted curve in the direction sought with a large enough effect; an effect the other way counts as inactive or inconclusive;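 also: plate controls were DMSO alone for no effect and tamoxifen control for full effect; nearly all actives have a fitted effect of over 45% in size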); conditions: N2a mouse neuroblastoma cell viability; activity change, negative = cytotoxicity: at 92.2 µM (top of the series)
In short: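 Cytotoxicity was scored as loss of cellular ATP in N2a cells, a mouse neuroblastoma line. Compounds are applied in a qHTS concentration series for 40 hr at 37 °C.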

[15] = Cell Viability - NIH 3T3 (AID 541; active = well fitted curve in the direction sought with a large enough effect; an effect the other way counts as inactive or inconclusive;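 also: plate controls were DMSO alone for no effect and tamoxifen positive control for full effect; nearly all actives have a fitted effect of over 25% in size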); conditions: NIH 3T3 cell viability, qHTS; activity change, negative = cytotoxicity: at 92.2 µM (top of the series)
In short: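 Cells seeded at 1000/well, rested 5 hr at 37 °C, then dosed and incubated 40 hr at 37 °C. CellTiter-Glo added, 20 min room temperature, luminescence read. AC50 by Hill fit.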

[16] = Cell Viability - HUV-EC-C (AID 542; active = well fitted curve in the direction sought with a large enough effect; an effect the other way counts as inactive or inconclusive; also: % is scaled to controls: 0 for no effect and ±100 for the full control effect; nearly all actives have a fitted effect of over 35% in size)
In short: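 Cells were seeded at 1000 per well and incubated 5 hr at 37 °C before compound addition. After 40 hr at 37 °C, CellTiter-Glo reagent was added for 20 min and luminescence read. AC50 values came from Hill-equation modelling.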

[17] = Cell Viability - H-4-II-E (AID 543; active = well fitted curve in the direction sought with a large enough effect; an effect the other way counts as inactive or inconclusive; also: % is scaled to controls: 0 for no effect and ±100 for the full control effect; nearly all actives have a fitted effect of over 35% in size)
In short: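 Cells seeded at 1500 per well and rested 5 hr; compounds added; 40 hr incubation at 37 °C; CellTiter-Glo added, 20 min at room temperature; luminescence read. Hill-equation fits gave AC50.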

[18] = Cell Viability - SH-SY5Y (AID 544; active = well fitted curve in the direction sought with a large enough effect; an effect the other way counts as inactive or inconclusive;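 also: 0% = DMSO alone and -100% = 100 µM tamoxifen; nearly all actives have a fitted effect of over 55% in size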); conditions: SH-SY5Y neuroblastoma cell viability; viability change, negative = cytotoxic: at 92.2 µM (top of the series)
In short: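 Cells were plated at 1500 per well and allowed 5 hr at 37 °C. Compounds were added across a concentration range and incubated 40 hr at 37 °C. CellTiter-Glo was added for 20 min at room temperature before luminescence reading.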

[19] = Cell Viability - Renal Proximal Tubule (AID 545; active = well fitted curve in the direction sought with a large enough effect; an effect the other way counts as inactive or inconclusive;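 also: 0% = DMSO only and -100% = 100 µM tamoxifen; nearly all actives have a fitted effect of over 40% in size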)
In short: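 Viability taken as intracellular ATP (CellTiter-Glo luminescence) after 40 hr, 37 °C compound treatment of primary proximal tubule cells from rat kidney, 1000 cells/well; Hill-equation fits of qHTS concentration-response data gave AC50.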

[20] = Cell Viability - Mesenchymal (AID 546; active = well fitted curve in the direction sought with a large enough effect; an effect the other way counts as inactive or inconclusive;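 also: cells exposed to compound for 40 hours before reading; 0% = DMSO only and -100% = 100 µM tamoxifen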)
In short: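 In this qHTS cytotoxicity format, glomerulus-derived human mesenchymal kidney cells received compound for 40 hr, then luciferase-based ATP quantitation. Concentration-response data were fitted with the Hill equation.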

Chain of Cytochrome P450 1A2 (Homo sapiens) (P05177 whole entry, looked up): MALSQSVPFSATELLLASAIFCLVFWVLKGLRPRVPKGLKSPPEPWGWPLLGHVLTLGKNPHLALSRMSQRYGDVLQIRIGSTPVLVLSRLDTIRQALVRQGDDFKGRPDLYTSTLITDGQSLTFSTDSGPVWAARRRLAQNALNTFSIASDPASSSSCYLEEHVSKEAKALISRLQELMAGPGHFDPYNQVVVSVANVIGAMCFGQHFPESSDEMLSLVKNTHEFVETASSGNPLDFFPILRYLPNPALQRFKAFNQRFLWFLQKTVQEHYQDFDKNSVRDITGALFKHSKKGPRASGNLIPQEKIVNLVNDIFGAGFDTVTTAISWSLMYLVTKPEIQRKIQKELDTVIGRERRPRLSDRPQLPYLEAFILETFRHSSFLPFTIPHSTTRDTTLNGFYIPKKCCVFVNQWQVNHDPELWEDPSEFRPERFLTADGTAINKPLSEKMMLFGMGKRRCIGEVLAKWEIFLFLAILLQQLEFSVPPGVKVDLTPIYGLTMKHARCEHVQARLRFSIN
Chain of Glucocorticoid receptor (Homo sapiens) (P04150 whole entry, looked up, the tested form may be a part): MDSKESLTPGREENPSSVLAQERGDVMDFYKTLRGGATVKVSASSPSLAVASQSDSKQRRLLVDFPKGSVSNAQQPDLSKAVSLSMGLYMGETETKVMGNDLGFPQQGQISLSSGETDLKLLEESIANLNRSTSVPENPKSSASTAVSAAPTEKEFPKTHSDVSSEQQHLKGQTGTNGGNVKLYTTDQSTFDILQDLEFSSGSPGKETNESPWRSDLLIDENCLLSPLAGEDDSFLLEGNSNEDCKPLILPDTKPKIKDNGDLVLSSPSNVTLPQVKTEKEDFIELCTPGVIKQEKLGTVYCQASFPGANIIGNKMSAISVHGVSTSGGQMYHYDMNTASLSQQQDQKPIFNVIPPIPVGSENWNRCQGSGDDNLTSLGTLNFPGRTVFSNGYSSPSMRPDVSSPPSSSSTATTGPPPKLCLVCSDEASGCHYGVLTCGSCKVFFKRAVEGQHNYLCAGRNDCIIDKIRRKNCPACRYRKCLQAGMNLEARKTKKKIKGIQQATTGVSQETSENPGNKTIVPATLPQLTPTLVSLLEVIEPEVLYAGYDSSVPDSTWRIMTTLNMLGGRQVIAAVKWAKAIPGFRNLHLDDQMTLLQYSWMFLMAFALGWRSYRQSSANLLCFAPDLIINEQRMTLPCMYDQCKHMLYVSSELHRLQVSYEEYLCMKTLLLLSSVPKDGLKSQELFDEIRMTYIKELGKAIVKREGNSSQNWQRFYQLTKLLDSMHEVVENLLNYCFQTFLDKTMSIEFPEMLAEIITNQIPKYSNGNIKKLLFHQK

Cc1cccc(Nc2ccncc2S(=O)(=O)NC(=O)NC(C)C)c1
inactive: activity change, negative = inhibition [1] -9.3% | Potency [2] | activity change, negative = inhibition [3] -2.46% | activity, negative = inhibition [4] -16.6% | Potency [5] > 20.6 µM | Potency [6] > 20.6 µM | Potency [7]

CCc1cc(C(N)=S)ccn1
inactive: activity change, negative = inhibition [1] -4.73% | Potency [8] > 92 µM | Potency [9] > 92 µM | Potency [10] > 92 µM | Potency [11] > 92 µM | Potency [12] > 92 µM | Potency [13] > 92 µM | activity change, negative = inhibition [3] 5.86% | activity, negative = inhibition [4] -6.82% | Potency [5] > 20.6 µM | Potency [6] > 20.6 µM | Potency [7] | Potency [14] | activity change, negative = cytotoxicity [15] -7.33% | Potency [16] | Potency [17] | Potency [18] | Potency [19] | Potency [20]

COc1cnc(NS(=O)(=O)c2ccc(N)cc2)nc1
inactive: activity change, negative = inhibition [1] -7.19% | Potency [2] | activity change, negative = inhibition [3] -4.83% | activity, negative = inhibition [4] -4.71% | Potency [5] > 20.6 µM | Potency [6] > 20.6 µM | Potency [7]

Nc1ccc(S(=O)(=O)Nc2ccccn2)cc1
inactive: activity change, negative = inhibition [1] -6.81% and -4.21% | Potency [2] | activity change, negative = inhibition [3] -3.78% and -28.1% | activity, negative = inhibition [4] -7.68% and -0.177% | Potency [5] > 20.6 µM | Potency [6] > 20.6 µM | Potency [7]

CC1=NN(c2ccccc2)C(=O)C1
active: Potency [2] 12.6 µM
inactive: activity change, negative = inhibition [1] -7.19% | Potency [8] > 92 µM | Potency [9] > 92 µM | Potency [10] > 92 µM | Potency [11] > 92 µM | Potency [12] > 92 µM | Potency [13] > 92 µM | activity change, negative = inhibition [3] 9.94% | activity, negative = inhibition [4] -2.54% | Potency [5] > 46 µM and > 20.6 µM | Potency [6] > 46 µM | Potency [7] | Potency [14] | activity change, negative = cytotoxicity [15] -5.02% | Potency [16] | Potency [17] | Potency [18] | Potency [19] | Potency [20]

Cc1cccc(N(C)C(=S)Oc2ccc3ccccc3c2)c1
inactive: activity change, negative = inhibition [1] -6.52% and 9.03% | activity, negative = inhibition [4] 4.85% and -13.1% | Potency [5] > 20.6 µM | Potency [6] > 20.6 µM
active: Potency [2] 2.51 µM

COC(=O)Nc1nc2ccc(C(=O)c3ccccc3)cc2[nH]1
active: Potency [2] 3.98 µM
inactive: activity change, negative = inhibition [1] 17.1% and -8.17% | activity, negative = inhibition [4] -12.3% and -12% | Potency [5] > 20.6 µM | Potency [6] > 20.6 µM | Potency [7]

NC(=O)c1cccc(N)c1
inactive: activity change, negative = inhibition [1] 11.6% [at 38 µM] | activity change, negative = inhibition [3] 1.89% [at 38 µM] | activity, negative = inhibition [4] 1.75% [at 38 µM] | Potency [5] > 46 µM | Potency [6] > 46 µM | Potency [7]
active: Potency [2] 15.8 µM

COc1ccc2c(c1)c(CC(=O)OCC(=O)O)c(C)n2C(=O)c1ccc(Cl)cc1
inactive: activity change, negative = inhibition [1] -9.7% and -8.22% | Potency [2] | activity change, negative = inhibition [3] 2.54% and 1.97% | activity, negative = inhibition [4] 1.57% and -16% | Potency [5] > 20.6 µM | Potency [6] > 20.6 µM | Potency [7]

CCCOc1ccc(C(=O)OCCN(CC)CC)cc1N
inactive: activity change, negative = inhibition [1] 5.39% | activity change, negative = inhibition [3] -19.1% | activity, negative = inhibition [4] 1.44% | Potency [5] > 20.6 µM | Potency [6] > 20.6 µM | Potency [7]
active: Potency [2] 5.01 µM

NC(N)=NC(N)=NCCc1ccccc1
active: activity change, negative = cytotoxicity [14] -109%
inactive: activity change, negative = inhibition [1] 5.09% and 3.64% | Potency [9] > 92 µM | Potency [10] > 92 µM | Potency [12] > 92 µM | Potency [13] > 92 µM | activity change, negative = inhibition [3] -2.75% and 12.2% | activity, negative = inhibition [4] 9.3% and 14.4% | Potency [5] > 20.6 µM | Potency [6] > 20.6 µM | Potency [7] | Potency [16] | Potency [18] | Potency [19] | Potency [20]

CCn1cc(C(=O)O)c(=O)c2cc(F)c(N3CCNCC3)nc21
inactive: activity change, negative = inhibition [1] -5.75% and 5.53% | Potency [2] | activity change, negative = inhibition [3] -11.9% and 9.94% | activity, negative = inhibition [4] 4.75% and 1.14% | Potency [7]

COc1cc(NS(=O)(=O)c2ccc(N)cc2)nc(OC)n1
inactive: activity change, negative = inhibition [1] 1.62% and 1.87% | Potency [2] | activity change, negative = inhibition [3] -19.2% | activity, negative = inhibition [4] 9.03% and -4.46% | Potency [5] > 20.6 µM | Potency [6] > 20.6 µM | Potency [7]
